assay: plasmodial surface anion channel blockers, osmotic lysis – cell-based, P. falciparum Indochina, OD700, 2 h, primary screen (AID 1155);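 further: lysis reports solute entry through the parasite surface anion channel PSAC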; settings: P. falciparum Indochina infected erythrocytes, higher = more signal, called active from +8 up or from −8 down

z-score, inactive:
CC#CCOCCC=C1c2ccccc2[C@@H](OC)[C@@H]1C -0.16
CCOC(=O)[C@H](CC(C)C)NC(=O)CCC1CC(OC(=O)NCc2ccc3c(c2)OCO3)CC2(CCCC(COC(=O)NCCOc3ccccc3)O2)O1 (stereo partly specified) -0.35
CON=C(C)CCN1CCCCc2nc(C)c(C)cc21 -0.117
C=CC[C@@H]1C=C[C@H](ON=CC[C@@H]2C=C[C@H](OC(C)=O)[C@@H](COC(C)=O)O2)[C@@H](CO)O1 0.538
C[C@@H]1CC[C@@H](C(=O)O)N[C@H]1c1cccc(N2CCOCC2)c1 0.18
CC(=O)OC[C@H]1O[C@H](CC=NOC[C@@H](O)COCc2ccco2)C=C[C@@H]1OC(C)=O -0.161
CC(CCN1CCc2nc(-c3ccccc3)c(-c3ccccc3)cc2C1)=NO[C@H](C)c1cn([C@H](CO)Cc2ccccc2)nn1 0.147
CCOC(=O)CCN1C(=O)[C@H]2[C@H]3[C@H](O)[C@H](O)CC(=NNC(=O)OCc4ccc(OC)cc4)[C@H]3CC[C@H]2C1=O -0.0212
CC(=O)OC[C@H]1O[C@@H](ON=C(C)CCC(=O)OC[C@H]2O[C@H](C#Cc3ccccc3)C=C[C@@H]2Oc2ccc(C)cc2)[C@H](OC(C)=O)[C@@H](OC(C)=O)[C@@H]1OC(C)=O 1.11
O=C1CCCC=C1C(O)c1ccc([N+](=O)[O-])cc1 (stereo unspecified) -0.347

assay: changes in parasitized red cell lysis, either direction – P. falciparum Indochina, OD700, 3 h, PSAC antagonist project, primary screen (AID 1156); settings: P. falciparum-infected erythrocytes, osmotic lysis, higher = more signal, called active from +8 up or from −8 down

z-score, inactive:
CCOC(=O)[C@H](Cc1ccccc1)NC(=O)CCC1CC(OC(=O)NCc2ccc3c(c2)OCO3)CC2(CCCC(COC(=O)NCCOC)O2)O1 (stereo partly specified) 0.61
CCOC(=O)[C@H](Cc1ccccc1)NC(=O)CCC1CC(OC(=O)NCc2ccc3c(c2)OCO3)CC2(CCCC(COC(=O)NCCCN3CCCC3=O)O2)O1 (stereo partly specified) 0.218
COC(=O)[C@H](C)NC(=O)CCC1CC(OC(=O)NCCc2ccc(F)cc2)CC2(CCCC(COC(=O)NCCOc3ccccc3)O2)O1 (stereo partly specified) 0.189
O=C1CCCC=C1C(O)C1CCCCC1 (stereo unspecified) -0.663
CCOC(=O)NN=C1C[C@@H](O)[C@@H](O)[C@@H]2[C@@H]3C(=O)N(c4ccc(F)cc4F)C(=O)[C@@H]3CC[C@H]12 0.465
CC(=O)OC[C@H]1O[C@H](CC=NO[C@@H](C)c2cc(-c3c(C)cc(C)cc3C)no2)C=C[C@@H]1OC(C)=O 1.12
CCOC(=O)CCN1C(=O)[C@H]2[C@H]3[C@H](O)[C@H](O)CC(=NO[C@@H]4O[C@H](CO)[C@@H](O)[C@H](O)[C@H]4O)[C@H]3CC[C@H]2C1=O -0.788
CCOC(=O)[C@H](CC(C)C)NC(=O)CCC1CC(OC(=O)NCCc2ccc(F)cc2)CC2(CCCC(COC(=O)NCc3cccc(C(F)(F)F)c3)O2)O1 (stereo partly specified) 0.0716
C[C@H]1CC[C@@H](C(=O)O)N[C@@H]1c1cccc(N2CCCC2=O)c1 0.121
CC(=O)OC[C@H]1O[C@@H](ON=C2[C@H]3CCn4c(=O)n(-c5ccccc5)c(=O)n4[C@H]3[C@H](O)[C@@H]3O[C@H]23)[C@H](OC(C)=O)[C@@H](OC(C)=O)[C@@H]1OC(C)=O -0.258
CCOC(=O)[C@H](CC(C)C)NC(=O)CCC1CC(OC(=O)NCCc2ccc(F)cc2)CC2(CCCC(COC(=O)NCCCN3CCCC3=O)O2)O1 (stereo partly specified) -0.172
CC(CCC(=O)OC[C@H]1O[C@H](C#Cc2ccccc2)C=C[C@@H]1Oc1ccc(C)cc1)=NOC[C@@H](C)[C@H](OCc1ccccc1)C(C)C 0.901
CCOC(=O)[C@H](Cc1ccccc1)NC(=O)CCC1CC(OC(=O)NCc2cccc3ccccc23)CC2(CCCC(COC(=O)NCCc3ccccc3OC)O2)O1 (stereo partly specified) -0.602
COC(=O)[C@H](C)NC(=O)CCC1CC(OC(=O)NCCc2ccc(F)cc2)CC2(CCCC(COC(=O)NCCc3ccccc3OC)O2)O1 (stereo partly specified) 0.209
CCOC(=O)NN=C1C[C@@H](O)[C@@H](O)[C@@H]2[C@@H]3C(=O)N(C[C@@H]4CCCO4)C(=O)[C@@H]3CC[C@H]12 -0.497
CON=C1c2cc(OC)ccc2O[C@H](c2cccc(OC)c2)[C@H]1O -0.241
COC(=O)[C@H](C)NC(=O)CCC1CC(OC(=O)NCc2ccc3c(c2)OCO3)CC2(CCCC(COC(=O)NCCC(C)C)O2)O1 (stereo partly specified) 0.3
C[C@H]1C=CCC(=O)OC[C@H](C)C(=O)N2CCC[C@H]2C(=O)OC1 0.484
CCCNC(=O)OC[C@H]1O[C@H](CCON=C2C[C@@H](O)[C@@H](O)[C@@H]3[C@@H]4C(=O)N(CC)C(=O)[C@@H]4CC[C@@H]23)C=C[C@@H]1Oc1ccc(OC)cc1 -0.0328
COC(=O)[C@@H]1CC[C@H](C)[C@@H](c2ccc(C)cc2)N1C(=O)c1ccc(C=NO[C@@H](C)c2cc(-c3c(C)cc(C)cc3C)no2)cc1 0.894
CC(C)(C)N1C(=O)[C@H]2[C@H]3[C@H](O)[C@H](O)CC(=NNC(=O)OCc4ccccc4)[C@H]3CC[C@H]2C1=O 0.374
CO[C@@H]1COC(=O)CC=C[C@H](C)[C@H](OC)COC(=O)[C@@H]2CCCN2C(=O)CC=C[C@H]1C -0.0249
Cc1cc2c(nc1C)CCCCN2CC(O)CN1CCCc2nc(-c3ccc(Br)cc3)ccc21 (stereo unspecified) 0.0577
COc1ccc(O[C@H]2C=C[C@@H](C#Cc3ccccc3)O[C@@H]2CO)cc1 -0.24
C#CCCCON=C1C[C@@H](O)[C@@H](O)[C@@H]2[C@@H]3C(=O)N(C[C@@H]4CCCO4)C(=O)[C@@H]3CC[C@H]12 -0.0365
O=C1[C@H]2[C@H]3[C@H](O)[C@H](O)CC(=NO[C@@H]4O[C@H](CO)[C@@H](O)[C@H](O)[C@H]4O)[C@@H]3CC[C@H]2C(=O)N1c1cccc(Oc2ccccc2)c1 0.271
CC#CCOCCC=C1c2ccccc2[C@@H](OC)[C@@H]1C -0.156
CCOC(=O)[C@H](CC(C)C)NC(=O)CCC1CC(OC(=O)NCc2ccc3c(c2)OCO3)CC2(CCCC(COC(=O)NCCOc3ccccc3)O2)O1 (stereo partly specified) -0.118
CON=C(C)CCN1CCCCc2nc(C)c(C)cc21 -0.374
C=CC[C@@H]1C=C[C@H](ON=CC[C@@H]2C=C[C@H](OC(C)=O)[C@@H](COC(C)=O)O2)[C@@H](CO)O1 -0.0293
C[C@@H]1CC[C@@H](C(=O)O)N[C@H]1c1cccc(N2CCOCC2)c1 0.468
CC(=O)OC[C@H]1O[C@H](CC=NOC[C@@H](O)COCc2ccco2)C=C[C@@H]1OC(C)=O 0.482
CC(CCN1CCc2nc(-c3ccccc3)c(-c3ccccc3)cc2C1)=NO[C@H](C)c1cn([C@H](CO)Cc2ccccc2)nn1 1.16
CCOC(=O)CCN1C(=O)[C@H]2[C@H]3[C@H](O)[C@H](O)CC(=NNC(=O)OCc4ccc(OC)cc4)[C@H]3CC[C@H]2C1=O 0.0927
CC(=O)OC[C@H]1O[C@@H](ON=C(C)CCC(=O)OC[C@H]2O[C@H](C#Cc3ccccc3)C=C[C@@H]2Oc2ccc(C)cc2)[C@H](OC(C)=O)[C@@H](OC(C)=O)[C@@H]1OC(C)=O 0.63
O=C1CCCC=C1C(O)c1ccc([N+](=O)[O-])cc1 (stereo unspecified) -0.324

— PubChem BioAssay
